Screening data deposited in PubChem by National Center for Advancing Translational Sciences (NCATS).
IL-1B inflam inh: inflammasome signaling inhibition, IL-1 beta readout. THP-1 LPS/ATP IL-1B secretion, AlphaLISA, 16 h; active compounds read low. activity change, % at 57.5 µM. actives 4.7% (n = 360,000). AID 743279; in the data active means activity change below about -50%; inconclusive means mostly about -30% to -49%
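Secreted IL-1B measured by AlphaLISA bead assay after 16 h compound exposure of THP-1 cells; compounds (final up to 57.5 uM) added 1 h before LPS (250 ng/mL) and ATP (1.25 mM) stimulation; lower signal means less secretion.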
RORgamma inh: blocks mouse ROR gamma transcriptional activity; Drosophila S2 Gal4-RORgamma UAS-luciferase reporter, 20 h; actives 5.4% (n = 310,000); P51450; Potency, µM (doses to about 53.6 µM), most hits filed as inhibitors; further: nearly all actives have a fitted effect of over 60% in size
Target sequence (P51450 whole entry, looked up, the tested form may be a part): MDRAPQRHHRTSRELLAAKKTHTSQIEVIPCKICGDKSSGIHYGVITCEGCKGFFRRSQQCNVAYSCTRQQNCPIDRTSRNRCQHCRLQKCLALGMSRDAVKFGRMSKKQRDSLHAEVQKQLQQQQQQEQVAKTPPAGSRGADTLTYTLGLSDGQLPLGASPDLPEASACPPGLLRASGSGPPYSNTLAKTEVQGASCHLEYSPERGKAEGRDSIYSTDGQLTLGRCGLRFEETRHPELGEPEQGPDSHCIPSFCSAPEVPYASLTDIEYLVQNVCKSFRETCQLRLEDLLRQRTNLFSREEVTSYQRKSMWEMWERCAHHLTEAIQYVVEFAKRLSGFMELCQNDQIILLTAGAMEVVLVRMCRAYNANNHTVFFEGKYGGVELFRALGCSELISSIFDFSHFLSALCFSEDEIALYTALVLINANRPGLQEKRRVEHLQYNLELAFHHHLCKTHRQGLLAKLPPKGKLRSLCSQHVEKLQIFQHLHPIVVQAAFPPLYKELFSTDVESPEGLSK
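Schneider cells (Drosophila), stable Gal4 DBD–ROR gamma + UAS-luc; 1 hr cmpd preincubation; Cu2+ induction 700 uM final; 20 hr ambient; luminescence.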
ELG1 repair inh: blocks ELG1-dependent DNA repair in HEK293T cells; Potency, µM (doses to about 46.1 µM), hits mostly inhibitors; AID 504467; HEK293T ELG1-luciferase reporter, luminescence, 16 h; DNA damage induced by 5-fluorouridine; actives 2.3% (n = 330,000); further: nearly all actives have a fitted effect of over 55% in size
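HEK293T cells expressing luciferase-tagged ELG1 (2,000/well) received 5-Fluorouridine plus compound or DMSO for 16 hr at 37 °C. Luciferase was read by ONE-Glo luminescence after 30 min at room temperature.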
DT40 TDP1 CPT: DT40-hTDP1 cell growth loss with CPT; actives 12% (n = 420,000); chicken DT40 Tdp1-/-;hTDP1 cells + 20 nM CPT, ATP luminescence, 48 h; Potency, µM (doses to about 46.2 µM), usual class: inhibitors; further: nearly all actives have a fitted effect of over 55% in size
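Chicken DT40 Tdp1-/- cells stably complemented with human TDP1 were seeded at 400 cells/well in medium containing 20 nM camptothecin, exposed to pin-transferred compounds, and grown at 37 °C for at least 48 hr. Viability was read as ATP luminescence.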
Gal4-VP16 FLuc: inhibits Gal4-VP16 luciferase reporter, ROR gamma counter-screen; Drosophila S2 Gal4-VP16 UAS-luciferase, luminescence, 20 h; Potency, µM (highest dose often 53.6 µM), actives largely listed as inhibitors; actives 3.5% (n = 310,000); AID 2546;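 further: Gal4-VP16 expression switched on by copper sulfate through the metallothionein promoter; nearly all actives have a fitted effect of over 50% in size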
DT40 TDP1 no CPT: qHTS for Inhibitors of human tyrosyl-DNA phosphodiesterase 1 (TDP1): qHTS in cells in absence of CPT; DT40 Tdp1-/- hTDP1 cells, no CPT, ATP luminescence, 48 h; Potency, µM (titrated, usually from 46.2 µM), hits mostly inhibitors; actives 15% (n = 420,000); AID 686978, 2013; further: nearly all actives have a fitted effect of over 55% in size
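Stably hTDP1-transfected Tdp1-null chicken DT40 cells were treated with library compounds minus camptothecin and grown for at least 48 hr at 37 °C, after which cellular ATP was quantified by luminescence.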
Numbers stand for hits; – = inactive; ? = inconclusive; · = no result given; [ ] = another dose, or the depositor's remark. An excerpt weighted towards active compounds, which were near 21% of everything screened. Unless noted, the call rests on the fitted dose curve; in most records, active means well fitted curve in the direction sought with a large enough effect; inconclusive means small, poorly fitted or top-dose-only effect, or another doubt; inactive means no such curve, though single readings can be large; an effect the other way counts as inactive or inconclusive.

SMILES | IL-1B inflam inh | RORgamma inh | ELG1 repair inh | DT40 TDP1 CPT | Gal4-VP16 FLuc | DT40 TDP1 no CPT
COc1cc(OC)c(C2CC(=O)Nc3ccc4ccccc4c32)cc1OC (stereo unspecified) | · | · | · | – | · | ?
CC(=O)c1cc(NC(=O)c2ccccc2)c(=O)oc1C | -102.0 | 11.2µM | ? | ? | 2.51µM | 32.6µM
COc1ccc(N2CCN(C(=O)CSc3c4c(nc5ccc(Cl)cc35)CCCC4)CC2)cc1 | · | · | · | 20.6µM | · | 14.6µM
N=c1n(CCN2CCCCC2)c2ccccc2n1CC(O)COc1ccccc1 (stereo unspecified) | -56 | – | ? | 18µM | – | 15µM
O=c1[nH][nH]cc1C=Nc1cc(Cl)ccc1O | – | – | – | 21µM | – | ?
COC(=O)c1ccc(NC(=S)Nc2ccc3ccccc3c2)cc1 | – | 12.6µM | ? | – | ? | –
CCN(CC)c1nc(=S)nc(NC(C)(C)C)[nH]1 | – | 1.3µM | – | – | 3.2µM | ?
Cc1ccc(-n2nc3c(c2NC(=O)CC(C)C)CS(=O)(=O)C3)c(C)c1 | – | – | – | – | – | –
CCn1c2ccccc2c2cc(/C=N/n3cnnc3)ccc21 | -58.5 | – | – | 18.4µM | ? | –
Cc1ccc(CNC(=O)CCCCn2c(=O)c3ccccc3n(Cc3ccc(C)cc3)c2=O)cc1 | · | · | · | – | · | –
O=C(Nc1ccc(Br)cc1)c1cc(S(=O)(=O)NC2CCCC2)ccc1F | · | · | · | 23.1µM | · | 20.6µM
CCOc1ccc(C(=O)NNC(=O)c2cc(S(=O)(=O)N3CCOCC3)ccc2Cl)cc1 | – | · | ? | – | · | –
CC1(C)C[C@@H]2C(=O)CCC3O[C@@]3(C)CCC21 (stereo partly specified) | · | – | · | – | – | –
Cc1cccc(-n2ncc3c(NCc4cccnc4)ncnc32)c1 | – | – | ? | ? | – | ?
CCOC(=O)N(C)c1c(CC)nc2c(OCCOc3ccccc3)cccn12 | – | · | · | ? | · | 16.4µM
COc1ccc(CCNC2=C(Cl)C(=O)N(CCc3ccc(OC)c(OC)c3)C2=O)cc1OC | – | – | 13µM | 14.6µM | – | 10.3µM
CC(=O)Nc1ccc(-c2ccnc3c2CC(C(=O)Nc2cccc(N(C)C)c2)O3)cc1 (stereo unspecified) | – | · | · | 18.4µM | · | 2.59µM
O=C(N=Nc1c(O)[nH]c2ccc([N+](=O)[O-])cc12)c1cc(-c2ccccc2Cl)nc2ccccc12 | – | – | – | ? | ? | –
Cn1ccnc1C1CCCCN1C(=O)c1cc(COc2ccc(F)cc2F)on1 (stereo unspecified) | – | – | – | ? | – | 13µM
CCOc1ccccc1Nc1nnc(SCC(=O)N2CCCC2)s1 | – | – | – | – | – | –
COc1ccccc1C(=O)Nc1ccc(C(=O)c2ccccc2)cc1 | – | – | ? | – | –[10 µM] | ?
Cc1cccc(C(=O)NC(=S)N2CCc3ccccc3C2)c1 | – | 1.41µM | – | – | 3.55µM | –
COc1ccccc1CNCc1cccc(Oc2ccccc2)c1 | -82.8 | – | – | ? | – | ?
Cc1ccc(OCc2nc3ccccc3n2C(C(=O)NC(C)(C)C)c2ccccc2)cc1 (stereo unspecified) | – | · | · | ? | · | ?
COc1ccc(CC(=O)NC(=S)Nc2ccc(S(=O)(=O)NC(C)(C)C)cc2)cc1 | – | 13µM | – | ? | – | –
SMILES | IL-1B inflam inh | RORgamma inh | ELG1 repair inh | DT40 TDP1 CPT | Gal4-VP16 FLuc | DT40 TDP1 no CPT
Cc1ccc(S(=O)(=O)N2CCN(C(=O)CSc3ccccn3)CC2)c(C)c1 | – | · | ? | ? | · | –
Cc1cc(C)c2c(-n3cccc3)c(C(=O)NCCc3ccc(Cl)cc3)sc2n1 | · | · | · | – | · | ?
CC(=O)Nc1cccc(-c2ccnc3c2CC(C(=O)Nc2cccnc2)O3)c1 (stereo unspecified) | – | · | · | – | · | ?
CSc1ccccc1OCc1cc(C(=O)N2CCCC2c2nonc2C)no1 (stereo unspecified) | – | – | ? | 23µM | – | 21µM
CC(C)c1ccc(COc2ccc(C(=O)N3CCOCC3)cc2)cc1 | – | ? | ? | ? | –[10 µM] | 23.1µM
O=C(Nc1nc2c(s1)CCCC2)c1nn(Cc2ccccc2)c(=O)c2ccccc12 | – | – | ? | ? | – | 23µM
COC(=O)C1=C(c2ccccc2)c2ccccc2S(=O)(=O)N1CC(=O)Nc1ccc(OC)cc1OC | · | · | · | – | · | ?
O=C(O)c1cc2ccccc2c2cc(Br)ccc12 | – | – | – | – | – | –
